Measurements from ChEMBL document CHEMBL1157539, “Thousands of chemical starting points for antimalarial lead identification” (Nature, 2010).
Values joined by “and” are separate entries in the source; they are usually repeats but may differ in a detail not shown here. Equal values may be shown once.

What was measured:
Format in all cases: functional
[1] = system: Plasmodium falciparum; experiment: GSK_TCMDC: Inhibition of Plasmodium falciparum 3D7 in whole red blood cells, using parasite LDH activity as an index of growth. Test compounds present at 2uM
[2] = system: Plasmodium falciparum; experiment: GSK_TCMDC: Inhibition of Plasmodium falciparum Dd2 in whole red blood cells, using parasite LDH activity as an index of growth. Test compounds present at 2uM
[3] = system: HepG2; experiment: GSK_TCMDC: Percent inhibition of human HepG2 cell line. Test compounds present at 10uM.

| SMILES | Inhibition [1] | Inhibition [2] | Inhibition [3] |
| --- | --- | --- | --- |
| COC(=O)CN(C(=O)/C=C/c1ccc(Cl)c(Cl)c1)C1CCC(CN2CCC(c3c[nH]c4ccccc34)CC2)CC1 (stereo not given) | 100% | 69% | 31% |
| C1=C(c2c[nH]c3ccccc23)CCN(Cc2ccccc2)C1 | 91% | 80% | 22% |
| COc1nc(N)ncc1C(=O)NC1CN2CCC1CC2 (stereo not given) | 92% | 0% | 26% |
| CC[C@H]1CN2CC[C@@H]1C[C@H]2[C@H](O)c1ccnc2ccc(Cl)cc12.Cl | 100% | 98% | 0% |
| Cc1[nH]c2ccccc2c1C1=CCN(CCCCCNC(=O)/C=C/c2ccc(Cl)c(Cl)c2)CC1 | 97% | 89% | 28% |
| CC(Cc1ccc(NC(=O)CCCc2ccccc2)cc1)NCCc1cccc(Cl)c1.Cl (stereo not given) | 94% | 3% | 12% |
| CCCCCCCc1cc(O)c2c(c1)OC(C)(C)c1ccncc1-2.Cl | 95% | 52% | 0% |
| CCCCCc1cc(O)c2c(c1)OC(C)(C)CC2C1=CCN(Cc2cnc3ccccc3c2)CC1.Cl.O (stereo not given) | 98% | 98% | 27% |
| COc1coc(C(=O)NC2CCN(CC3(c4ccc(Cl)cc4)CCC3)CC2)c1OC | 96% | 96% | 2% |
| O=C(/C=C/c1ccc(Cl)c(Cl)c1)N1CCC(CN2CCC(c3c[nH]c4ccccc34)C(O)C2)CC1 (stereo not given) | 99% | 14% | 37% |
| CN(c1cc(NC(=O)c2ccc(F)cc2)ccn1)C1CCN(Cc2cccc(O)c2)CC1.O=C(O)C(F)(F)F | 100% | 82% | 3% |
| Cc1ccc(CC(C)NCC(O)c2cccc([N+](=O)[O-])c2)cc1 (stereo not given) | 97% | 85% | 0% |
| Cc1ccc(C)c(C=CC(=O)NC2CCC(CN3CCC(c4c[nH]c5ccccc45)CC3)CC2)c1 (stereo not given) | 100% | 55% and 80% | 46% and 38% |
| Cc1csc(NC2=NCCN2)n1.Cl | 99% | 1% | 10% |
| Cl.OC(CNC1CCCCCCC1)c1ccc(Cl)c(Cl)c1 (stereo not given) | 100% | 99% | 17% |
| CC[C@H]1CN2CC[C@@H]1C[C@H]2[C@H](O)c1cc(N2CCC(c3ccccc3)CC2)nc2ccc(OC)cc12 | 99% | 98% | 45% |
| CN(c1cc(NC(=O)c2cccs2)ccn1)C1CCN(Cc2ccccc2)CC1.O=C(O)C(F)(F)F | 92% | 87% | 0% |
| COc1ccc2[nH]cc(C3=CCN(Cc4ccccc4)CC3)c2c1 | 90% | 84% | 51% |
| O=C(Cc1cc(=O)oc2cc(O)ccc12)NC1CCC(CN2CCC(c3c[nH]c4ccccc34)CC2)CC1 (stereo not given) | 96% | 0% | 5% |
| COc1ccc(CC(C)NCC(O)c2ccc(Cl)c(Cl)c2)cc1 (stereo not given) | 98% | 96% | 0% |

| SMILES | Inhibition [1] | Inhibition [2] | Inhibition [3] |
| --- | --- | --- | --- |
| CC(=O)N(Cc1cccc(-c2cccc(CNCc3ccc4c(c3)OCO4)c2)c1)C1CCN(Cc2ccccc2)CC1.O=C(O)C(F)(F)F | 95% | 21% | 16% |
| COC(=O)c1ccc(CC(C)NCC(O)c2cccc(Oc3cccc(C(F)(F)F)c3)c2)cc1.Cl (stereo not given) | 91% | 73% | 19% |
| COc1ccc(C(=O)C2CC2CN2CC=C(c3c[nH]c4ccccc34)CC2)cc1 (stereo not given) | 95% | 89% | 12% |
| CCCCCSc1cc(O)c(C(CNC)C(C)C)cc1OC.O=C(O)/C=C\C(=O)O (stereo not given) | 100% | 99% | 5% |
| COc1ccc(CC(C)NCC(O)c2cccc(Br)c2)cc1 (stereo not given) | 99% | 93% | 10% |
| O=C(/C=C/c1ccccc1Cl)NC1CCC(CN2C3CCC2CC(c2c[nH]c4ccccc24)C3)CC1 (stereo not given) | 100% | 98% | 56% |
| O=C(/C=C/c1ccc(Cl)c(Cl)c1)NC1CCC(CN2CCC(c3c[nH]c4ccc(O)cc34)CC2)CC1 (stereo not given) | 100% | 100% and 99% | 35% and 38% |
| CN1CCC(COC(=O)C(O)(c2ccccc2)c2ccccc2)C1 (stereo not given) [TRICLAZATE] | 98% | 4% | 0% |
| O=C(/C=C/c1cccc(F)c1)NC1CCC(CN2CCC(c3c[nH]c4ccccc34)CC2)CC1 (stereo not given) | 99% and 98% | 28% and 31% | 39% and 35% |
| O=C(NC1CCC(CN2CCC(c3c[nH]c4ccccc34)CC2)CC1)c1csc(-c2ccc(C(F)(F)F)cc2Cl)n1 (stereo not given) | 99% | 75% | 32% |
| COC(=O)/C=C/c1ccc(CC(C)NCC(O)c2cccc(C(F)(F)F)c2)cc1.Cl (stereo not given) | 97% | 93% | 41% |
| Cl.OC(CNC1CCCCCC1)c1ccc(Cl)c(Cl)c1 (stereo not given) | 99% | 98% | 0% |
| C=C[C@H]1CN2CC[C@H]1C[C@@H]2[C@@H](O)c1ccnc2ccccc12 [CINCHONINE] | 100% | 2% | 0% |
| CC(=O)C1(c2ccccc2)CCN(CCC2(c3ccc(Cl)c(Cl)c3)CN(C(=O)Nc3cccc(C(F)(F)F)c3)CCO2)CC1 (stereo not given) | 95% | 66% | 24% |
| Cc1[nH]c2ccccc2c1C1=CCN(CCCCC2(C)C(=O)Nc3cccc(F)c32)CC1 (stereo not given) | 95% | 90% | 9% |
| O=C(/C=C/c1ccc([N+](=O)[O-])cc1)NC1CCC(CN2CCC(c3c[nH]c4ccccc34)CC2)CC1 (stereo not given) | 100% | 61% and 81% | 30% and 34% |
| COc1cccc(C2(C)CCN(CCCCNC(=O)c3ccc(NC(=O)c4ccc(Cl)cc4)cc3)CC2)c1.Cl | 97% | 72% | 19% |
| C=C[C@H]1CN2CC[C@H]1C[C@H]2[C@H](O)c1cc(-c2ccc(Cl)cc2)nc2ccc(OC)cc12.Cl | 99% | 98% | 38% |
| Cc1ccc(-n2nc(C)c3c2NC(=O)CSC3c2ccsc2)cc1 (stereo not given) | 97% | 11% | 0% |
| Oc1ccccc1CN1CCC(CCOC(c2ccccc2)c2ccc(Cl)cc2)CC1 (stereo not given) | 97% | 99% | 19% |

| SMILES | Inhibition [1] | Inhibition [2] | Inhibition [3] |
| --- | --- | --- | --- |
| CN1CCN(c2ccc3[nH]c(-c4ccc5[nH]c(-c6ccc(O)cc6)nc5c4)nc3c2)CC1.Cl.O | 99% | 100% | 0% |
| CC[C@H]1CN2CC[C@H]1C[C@H]2[C@H](O)c1cc(N2CCCC2)nc2ccc(OC)cc12 | 98% | 100% | 0% |
| CC[C@H]1CN2CC[C@@H]1C[C@H]2[C@H](O)c1cc(N2CCC(N3CCCCC3)CC2)nc2ccc(OC)cc12 | 99% | 77% | 0% |
| CC(C)N(C)C(=O)n1cnc(S(=O)(=O)C2CC3CCC2C3)n1.Cl (stereo not given) | 97% | 96% | 26% |
| CC(Cc1ccc(SCCSc2ccccc2)cc1)NCC(O)c1cccc(Cl)c1 (stereo not given) | 98% | 96% | 4% |
| CC(=O)N(Cc1ccccc1-c1ccc(CNCCc2ccccc2)cc1)C1CCN(Cc2ccccc2)CC1.O=C(O)C(F)(F)F | 100% | 85% | 24% |
| Oc1ccc(Cl)cc1CN1CCC(CCOC(c2ccccc2)c2ccccc2)CC1 | 98% | 99% | 14% |
| O=C(Cc1c(-c2ccccc2)[nH]c2ccccc12)NC1CCC(CN2CCC(c3c[nH]c4ccccc34)CC2)CC1 (stereo not given) | 100% | 75% | 31% |
| CN1CC=C(C=Cc2c[nH]c3ccccc23)CC1 | 86% | 64% | 14% |
| Cc1[nH]c2ccc(NS(C)(=O)=O)cc2c1C1CCN(CC2CCN(C(=O)/C=C/c3ccc(Cl)c(Cl)c3)CC2)CC1 | 99% | 83% | 15% |
| O=C(/C=C/c1cc(F)c(F)cc1F)N1CCC(CN2CCC(c3c[nH]c4ccccc34)CC2)CC1 | 93% | 3% | 26% |
| N#Cc1ccc(N(CCCO)Cc2ccccc2C(F)(F)F)cc1C(F)(F)F | 91% | 23% | 7% |
| Cl.O=C(c1cc(C(F)(F)F)cc(C(F)(F)F)c1)N1CCC(CCN2CCC3(CC2)C(=O)NCN3c2ccccc2)CC1Cc1ccc(Cl)c(Cl)c1 (stereo not given) | 100% | 77% | 19% |
| CC(NC(C)(C)C)C(O)c1ccc(Cl)c(C(F)(F)F)c1.Cl (stereo not given) | 97% | 97% | 0% |
| CC[C@@]1(O)C(=O)OCc2c1cc1n(c2=O)Cc2c-1nc1cc3c(cc1c2CN1CCOCC1)OCO3.O=C(O)C(F)(F)F | 89% | 80% | 81% |
| O=C(CSc1ccc(Cl)cc1)NC1CCC(CN2CCC(c3c[nH]c4ccccc34)CC2)CC1 (stereo not given) | 95% | 21% | 41% |
| CC[C@H]1CN2CC[C@H]1C[C@H]2[C@H](O)c1cc(Cl)nc2ccc(OC)cc12 | 100% | 92% | 0% |
| COCCNCc1ccc(-c2ccc(CN(C(=O)Nc3ccccc3)C3CCN(Cc4ccccc4)CC3)cc2)cc1.O=C(O)C(F)(F)F | 98% | 39% | 16% |
| CC(Cc1ccc(OCc2ccccc2)cc1)NCC(O)c1cccc(Cl)c1 (stereo not given) | 99% | 99% | 50% |
| O=C(c1ccccc1)C1CC1CN1CC=C(c2c[nH]c3ccccc23)CC1 (stereo not given) | 95% | 73% | 4% |
